Data published in publication PMC5540273 (PLoS ONE, 2017).

Key:
[1] = tested on: PRKG1
[2] = tested on: RPS6KA4(Kin.Dom.1-N-terminal)
[3] = tested on: RIOK3
[4] = tested on: RIPK1
[5] = tested on: RIPK4
[6] = tested on: ROCK1
[7] = tested on: ROCK2
[8] = tested on: RPS6KA5(Kin.Dom.1-N-terminal)
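Note: kd values determined as follow-up on hits from a single-replicate KINOMEscan panel screen.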

`C[C@@H]1CCN(C(=O)CO)C[C@@H]1N(C)c1ncnc2[nH]ccc12` was tested. Which Kd [1] did it give?
Its Kd is over 10 µM.

What about the Kd [2] of the same compound?
The Kd was over 10 µM.

How did the Kd [3] turn out when `Nc1nc(-c2ccc3c(N)n[nH]c3c2)cc(N2CCC[C@@H](C(=O)Nc3ccccc3)C2)n1.O=C(O)C(F)(F)F.O=C(O)C(F)(F)F` [GSK2288359] was run?
Its Kd is 0.57 µM.

How did the Kd [4] turn out when `Nc1nccc2scc(-c3ccc4c(c3)CCN4C(=O)Cc3cc(F)ccc3F)c12` [GSK2587663] was run?
The Kd was 0.57 µM.

For `O=C(Nc1ccccc1F)NC1CCN(c2ccnc(Nc3ccc(F)cc3)n2)C1` (stereo not shown) [GSK1379722], which Kd [5] is on record?
The Kd was over 10 µM.

Which Kd [6] does the source give for `NC(=O)c1sc(-n2cnc3ccccc32)cc1OCc1ccccc1F` [GSK1024306] here?
Its Kd is 0.46 µM.

What about the Kd [7] of the same compound?
The Kd was 0.47 µM.

For `Cl.Cl.c1ccc(-c2cc3ccncc3cc2OC2CCNCC2)cc1` [GSK1122999], which Kd [6] is on record?
Its Kd is 0.13 µM.

And the Kd [7]?
Its Kd is 0.18 µM.

With `Fc1cccc(COc2ccc(Nc3ncnc4sc(-c5ccc[nH]5)cc34)cc2Cl)c1` [GW707818] as the compound, how does the Kd [8] read?
The Kd was over 10 µM.
